Experimental data published in PubChem BioAssay AID1626 (SRMLSC, 2009).
In all, about 220,000 compounds went through this assay and about 2,000 (0.91%) were called active. Another 2% or so got no clear call; they are omitted. A selection follows. Measured potencies and affinities stand elsewhere. A number with no mark means an inactive call. No stated cut-off is given here; in the data, inconclusive means inhibition above about 80% without an active follow-up result; inactive means below that; test concentration not stated here.

Assay: M. tuberculosis H37Rv growth inhibitors, H37Rv strain (AID 1626);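 further: bacteria incubated seven days before Alamar blue readout; 0% = bacteria only wells and 100% = bacteria with antibiotic wells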
Settings: hits give high values, concentration not given here

Structure (SMILES) | inhibition [%]
COc1cccc(-c2nc(-c3ccc(C(=O)O)cc3)no2)c1 | -12.7
O=[N+]([O-])c1cc(CN2CCCC2)c2cccnc2c1O | -5.59
O=[N+]([O-])c1cc(CN2CCN(c3ccccc3)CC2)c(O)c2ncccc12 | 77.9
COc1ccc(NC(=O)C2C3CCC(C3)C2C(=O)O)cc1OC (configuration not stated) | 6.44
COCCC(=O)Nc1ccc2c(c1)CN(C(=O)CCSC)CC2 | 3.42
CCn1c(CNc2ccc(OC)cc2)nnc1SCC(=O)Nc1ccc(F)cc1 | -10.9
CCn1c(CNc2ccccc2Cl)nnc1SCC(=O)NCc1ccccc1 | -4.41
CCn1c(CNc2ccc(F)cc2)nnc1SCC(=O)Nc1ccc(OC)cc1 | 2.51
CCn1c(CNc2ccccc2Cl)nnc1SCCN1CCCCC1 | -2.66
Cc1ccc(NC(=O)CSc2nnc(Cc3ccccc3)o2)cc1 | 22.6
O=C(CSc1nnc(Cc2ccccc2)o1)Nc1ccccc1 | -4.88
COCCN(C(=O)c1ccco1)C(C(=O)NC1CCCC1)c1cccs1 (configuration not stated) | 0.07
CC(OC(=O)c1snc(C(=O)NC2CCCCC2)c1N)C(=O)NC1CCCCC1 (configuration not stated) | 2.49
CCOC(=O)c1snc(C(=O)NC2CCCCC2)c1N | 5.5
CC(OC(=O)c1snc(C(=O)NC2CCCCC2)c1N)C(=O)NC(C)(C)C (configuration not stated) | 39
CCOC(=O)c1sc(C)c(C(=O)NC2CCCCC2)c1N | 4.33
COc1ccc(NC(=S)Nc2ccccc2F)c(OC)c1 | -4.54
COC(=O)c1ccccc1NC(=O)C1CCCN(S(=O)(=O)c2ccc(OC)cc2)C1 (configuration not stated) | 5.41
O=C(/C=C/c1ccccc1Cl)NCc1cccs1 | 2.96
O=C1CC(SCc2nc3ccccc3[nH]2)C(=O)N1c1ccc(F)c(Cl)c1 (configuration not stated) | -2.51
Cc1cccn2c(=O)c3cc(C(=O)NC(C)c4ccccc4)c(=N)n(CCCn4ccnc4)c3nc12 (configuration not stated) | 48.6
C=CC(=O)NC1CC2CCC1(C)C2(C)C (configuration not stated) | 6.5
CC1(C)C2CCC1(C)C(Nc1ccccc1)C2 (configuration not stated) | 3.82
Cc1onc(-c2c(F)cccc2Cl)c1C(=O)N1CCN(c2ncccn2)CC1 | 3.2
COc1cc(CNn2c(C)n[nH]c2=S)cc(Br)c1OCc1ccc(F)cc1 | 6.01
CCOc1ccc(OCc2ccc(C(=O)N3CCOCC3)cc2)cc1 | -3.72
CCOc1ccc(N=C(/C(C(=O)C(=O)N2CCOCC2)=C(/O)c2ccccc2)c2ccccc2)cc1 | 70.8
